In PubChem BioAssay AID1159580 (chemical genetic matrix, 2015):
Where “and” joins values, the source holds several entries; their conditions need not be identical. Equal entries are not always repeated. About 2,000 (36%) of roughly 5,500 compounds were called active. Another 18% or so got no clear call; they are omitted. Rule as the data show it: active = normalized growth mostly below about 0.91 (no sharp cut-off); inconclusive = no clear call, values can overlap the other calls; inactive = mostly above about 0.92. The list shows a part of the results.

Experiment: chemical genetic growth profiling, strain panel (AID 1159580);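 also: tested at 20 µM; growth read once vehicle control cultures reached saturation at 30 °C; 1 = growth at the plate median or of vehicle wells; lower values mean less growth of the strain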
Conditions: S. cerevisiae deletion strains, growth OD

Measured: normalized growth

CC[C@H]1CN2CCc3cc(OC)c(OC)cc3C2C[C@@H]1CC1NCCc2cc(OC)c(OC)cc21 (some centres undefined)
inactive: locus YAL021C, strain ccr4, stronger effect = lower value 0.988 | locus YAL026C, strain drs2, stronger effect = lower value 0.989 | locus YAL030W, strain snc1, stronger effect = lower value 0.983 | locus YBL061C, strain skt5, stronger effect = lower value 1 | locus YBR009C, strain hhf1, stronger effect = lower value 0.971 | locus YBR021W, strain FUR4, stronger effect = lower value 1.02 | locus YBR023C, strain chs3, stronger effect = lower value 0.987 | locus YBR171W, strain sec66, stronger effect = lower value 0.996 | locus YBR229C, strain ROT2, stronger effect = lower value 0.997 | locus YBR231C, strain swc5, stronger effect = lower value 0.993 | locus YBR279W, strain paf1, stronger effect = lower value 0.979 | locus YCL011C, strain gbp2, stronger effect = lower value 0.983 | locus YCL016C, strain dcc1, stronger effect = lower value 0.996 | locus YCL029C, strain bik1, stronger effect = lower value 0.989 | locus YCL069W, strain vba3, stronger effect = lower value 0.98 | locus YCR088W, strain abp1, stronger effect = lower value 0.995 | locus YDL005C, strain med2, stronger effect = lower value 0.988 | locus YDL035C, strain GPR1, stronger effect = lower value 1.01 | locus YDL040C, strain nat1, stronger effect = lower value 0.965 | locus YDL074C, strain BRE1, stronger effect = lower value 1 | locus YDL101C, strain DUN1, stronger effect = lower value 1.01 | locus YDL134C, strain PPH21, stronger effect = lower value 1 | locus YDL185W, strain tfp1, stronger effect = lower value 1 | locus YDL192W, strain arf1, stronger effect = lower value 0.987 | locus YDR001C, strain nth1, stronger effect = lower value 0.982 | locus YDR069C, strain doa4, stronger effect = lower value 0.946 | locus YDR101C, strain arx1, stronger effect = lower value 0.988 | locus YDR137W, strain rgp1, stronger effect = lower value 0.961 | locus YDR150W, strain NUM1, stronger effect = lower value 1.02 | locus YDR159W, strain sac3, stronger effect = lower value 0.899 | locus YDR162C, strain NBP2, stronger effect = lower value 1.03 | locus YDR195W, strain ref2 0.914 | locus YDR297W, strain sur2, stronger effect = lower value 0.979 | locus YDR318W, strain mcm21, stronger effect = lower value 1.01 | locus YDR334W, strain swr1, stronger effect = lower value 0.929 | locus YDR335W, strain msn5, stronger effect = lower value 0.974 | locus YDR388W, stronger effect = lower value 0.994 | locus YDR392W, strain spt3, stronger effect = lower value 0.917 | locus YDR502C, strain sam2, stronger effect = lower value 0.971 | locus YEL003W, strain gim4, stronger effect = lower value 0.979 | locus YEL037C, strain rad23, stronger effect = lower value 0.968 | locus YEL061C, strain CIN8 (second series), stronger effect = lower value 0.978 | locus YEL061C, strain CIN8, stronger effect = lower value 1.01 | locus YER015W, strain faa2, stronger effect = lower value 0.979 | locus YER016W, strain bim1, stronger effect = lower value 1.04 | locus YER110C, stronger effect = lower value 0.996 | locus YER111C, strain swi4, stronger effect = lower value 0.973 | locus YER155C, strain BEM2 (second series), stronger effect = lower value 0.962 | locus YER155C, strain BEM2, stronger effect = lower value 1.01 | locus YER167W, strain BCK2, stronger effect = lower value 1.01 | locus YFR010W, strain ubp6, stronger effect = lower value 0.956 | locus YGL078C, strain dbp3, stronger effect = lower value 0.986 | locus YGL086W, strain mad1, stronger effect = lower value 0.968 | locus YGL167C, strain pmr1, stronger effect = lower value 0.96 | locus YGL173C, strain kem1, stronger effect = lower value 0.962 | locus YGL227W, strain vid30, stronger effect = lower value 0.983 | locus YGL240W, strain doc1, stronger effect = lower value 0.945 | locus YGL248W, strain PDE1, stronger effect = lower value 1.02 | locus YGL253W, strain hxk2, stronger effect = lower value 0.95 | locus YGR078C, strain PAC10, stronger effect = lower value 1.02 | locus YGR135W, strain pre9, stronger effect = lower value 1.01 | locus YGR252W, strain gcn5, stronger effect = lower value 1 | locus YHR013C, strain ard1, stronger effect = lower value 0.941 | locus YHR027C, strain rpn1, stronger effect = lower value 0.985 | locus YHR030C, strain SLT2, stronger effect = lower value 1.01 and 1.04 | locus YHR079C, strain IRE1 (second series), stronger effect = lower value 1 | locus YHR079C, strain IRE1, stronger effect = lower value 1.12 | locus YHR094C, strain hxt1, stronger effect = lower value 0.997 | locus YHR129C, strain ARP1, stronger effect = lower value 1.01 | locus YHR142W, strain chs7, stronger effect = lower value 0.972 | locus YHR200W, strain rpn10, stronger effect = lower value 1.01 | locus YIL066C, strain RNR3, stronger effect = lower value 0.993 | locus YIL073C, strain SPO22, stronger effect = lower value 1.02 | locus YIL125W, strain kgd1, stronger effect = lower value 0.995 | locus YIR030C, strain dcg1, stronger effect = lower value 0.994 | locus YJL092W, strain hpr5, stronger effect = lower value 0.987 | locus YJL095W, strain BCK1 (second series), stronger effect = lower value 0.977 | locus YJL095W, strain BCK1, stronger effect = lower value 1.04 and 1.05 | locus YJL115W, strain asf1, stronger effect = lower value 0.962 | locus YJL129C, strain trk1, stronger effect = lower value 0.983 | locus YJL134W, strain LCB3, stronger effect = lower value 1.01 | locus YJL154C, strain vps35, stronger effect = lower value 0.979 | locus YJL164C, strain tpk1, stronger effect = lower value 0.978 | locus YJL166W, strain qcr8, stronger effect = lower value 0.962 | locus YJL168C, strain set2, stronger effect = lower value 1 | locus YJL187C, strain SWE1 (second series), stronger effect = lower value 1.02 | locus YJL187C, strain SWE1, stronger effect = lower value 0.979 | locus YJR043C, strain POL32, stronger effect = lower value 1.02 | locus YJR066W, strain TOR1, stronger effect = lower value 0.996 | locus YKL068W, stronger effect = lower value 1.01 | locus YKL085W, strain MDH1 (second series), stronger effect = lower value 1.02 | locus YKL085W, strain MDH1, stronger effect = lower value 1.02 | locus YKL160W, strain elf1, stronger effect = lower value 1.01 | locus YKR001C, strain vps1, stronger effect = lower value 1 | locus YKR026C, strain gcn3, stronger effect = lower value 0.986 | locus YKR091W, strain srl3, stronger effect = lower value 0.987 | locus YLL001W, strain dnm1, stronger effect = lower value 0.985 | locus YLL026W, stronger effect = lower value 0.992 | locus YLL041C, strain sdh2, stronger effect = lower value 0.989 | locus YLR027C, strain aat2, stronger effect = lower value 0.989 | locus YLR039C, strain RIC1, stronger effect = lower value 1.01 | locus YLR058C, strain SHM2, stronger effect = lower value 1.01 | locus YLR102C, strain apc9, stronger effect = lower value 0.999 | locus YLR113W, strain HOG1, stronger effect = lower value 1.06 | locus YLR221C, strain rsa3, stronger effect = lower value 0.984 | locus YLR258W, strain gsy2, stronger effect = lower value 0.985 | locus YLR262C, strain YPT6 (second series), stronger effect = lower value 0.978 | locus YLR262C, strain YPT6, stronger effect = lower value 1.06 | locus YLR268W, strain sec22, stronger effect = lower value 0.98 | locus YLR320W, strain mms22, stronger effect = lower value 0.948 | locus YLR330W, strain CHS5, stronger effect = lower value 1.01 | locus YLR342W, strain FKS1 (second series), stronger effect = lower value 0.987 | locus YLR342W, strain FKS1, stronger effect = lower value 1 | locus YLR357W, strain rsc2, stronger effect = lower value 0.967 | locus YLR370C, strain arc18, stronger effect = lower value 0.98 | locus YLR371W, strain rom2, stronger effect = lower value 0.994 | locus YLR384C, strain iki3, stronger effect = lower value 0.972 | locus YLR418C, strain cdc73, stronger effect = lower value 0.997 | locus YML016C, strain PPZ1, stronger effect = lower value 1.01 | locus YML032C, strain rad52, stronger effect = lower value 1.01 | locus YML120C, strain ndi1, stronger effect = lower value 0.977 | locus YML124C, strain tub3, stronger effect = lower value 0.994 | locus YMR058W, strain fet3, stronger effect = lower value 0.986 | locus YMR078C, strain ctf18, stronger effect = lower value 0.996 | locus YMR125W, strain sto1, stronger effect = lower value 0.975 | locus YMR129W, stronger effect = lower value 0.97 | locus YMR205C, strain PFK2, stronger effect = lower value 0.935 | locus YMR223W, strain ubp8, stronger effect = lower value 1.02 | locus YMR231W, strain pep5, stronger effect = lower value 0.979 | locus YMR263W, strain SAP30, stronger effect = lower value 1.02 | locus YMR307W, strain GAS1, stronger effect = lower value 1.08 | locus YNL067W, strain RPL9B, stronger effect = lower value 1.01 | locus YNL071W, strain lat1, stronger effect = lower value 0.956 | locus YNL128W, strain TEP1, stronger effect = lower value 1.01 | locus YNL183C, strain NPR1, stronger effect = lower value 1 | locus YNL209W, strain ssb2, stronger effect = lower value 0.99 | locus YNL233W, strain BNI4, stronger effect = lower value 1.01 | locus YNL248C, strain rpa49, stronger effect = lower value 0.961 | locus YNL250W, strain rad50, stronger effect = lower value 1.01 | locus YNL271C, strain bni1, stronger effect = lower value 0.998 | locus YNL298W, strain CLA4, stronger effect = lower value 1 | locus YNL307C, strain MCK1, stronger effect = lower value 0.997 | locus YNL322C, strain KRE1 (second series), stronger effect = lower value 0.983 | locus YNR049C, strain mso1, stronger effect = lower value 0.967 | locus YNR052C, strain pop2, stronger effect = lower value 1 | locus YOL006C, strain TOP1, stronger effect = lower value 1.03 | locus YOL012C, strain htz1 1.06 | locus YOL147C, strain pex11, stronger effect = lower value 0.994 | locus YOR001W, strain rrp6, stronger effect = lower value 0.98 | locus YOR061W, strain CKA2, stronger effect = lower value 1.02 | locus YOR069W, strain VPS5, stronger effect = lower value 1.01 | locus YOR070C, strain gyp1, stronger effect = lower value 1 | locus YOR080W, strain dia2, stronger effect = lower value 0.926 | locus YOR083W, strain WHI5, stronger effect = lower value 0.987 | locus YOR106W, strain vam3, stronger effect = lower value 1.01 | locus YOR136W, strain idh2, stronger effect = lower value 0.988 | locus YOR144C, strain elg1, stronger effect = lower value 1 | locus YOR184W, strain ser1, stronger effect = lower value 0.987 | locus YOR231W, strain MKK1, stronger effect = lower value 1.05 | locus YOR265W, strain rbl2, stronger effect = lower value 0.993 | locus YOR270C, strain vph1, stronger effect = lower value 0.958 | locus YOR290C, strain snf2, stronger effect = lower value 0.995 | locus YOR316C, strain cot1, stronger effect = lower value 0.992 | locus YPL051W, strain arl3, stronger effect = lower value 1.01 | locus YPL078C, strain atp4, stronger effect = lower value 1 | locus YPL106C, strain sse1, stronger effect = lower value 0.943 | locus YPL240C, strain hsp82, stronger effect = lower value 0.991 | locus YPL241C, strain CIN2, stronger effect = lower value 1.01 | locus YPL256C, strain CLN2, stronger effect = lower value 1.07 | locus YPR119W, strain clb2, stronger effect = lower value 1 | locus YPR141C, strain kar3, stronger effect = lower value 1 | locus YPR163C, strain tif3, stronger effect = lower value 0.985 | locus YPR167C, strain met16, stronger effect = lower value 1 | strain wtn01, stronger effect = lower value 0.96
